RTF Ca sens act: cardiac RTF calcium sensitization. P19429+P45379. IANBD-labeled TnC RTF fluorescence at EC20 calcium; 0% EC20 calcium, 100% full calcium. activation, % at 7.2 µM. 0.24% of 340,000 active;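 active = activation above the mean over all tested compounds plus 3 SD, cut at about 30% in these data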;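 note: rise in fluorescence read as greater calcium sensitivity of cardiac thin filaments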
Cardiac RTF inh: cardiac RTF calcium desensitization. AID 493244. 0.12% of 340,000 active. IANBD-labeled cardiac RTF, Ca2+ fluorescence. P19429+P45379. inhibition, % at 7.15 µM;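 active = inhibition above the mean inhibition of all tested compounds plus 3 SD, cut at about 17% in these data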;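 note: assay run at fixed EC70 calcium of 1.6 mM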
CRFR2-BP antag: antagonists of CRF-binding protein/CRF-R2 receptor complex | 0.59% of 350,000 active | HEK293 CRF-R2/CRF-BP, CRF-induced calcium fluorescence | inhibition, % at 11.8 µM;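 active = inhibition of the ligand-induced calcium signal above about 50% at the single tested concentration, limit read from the data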
IDE cell inh: inhibits human insulin-degrading enzyme in HEK cells; FAbetaB cleavage, fluorescence polarization; P14735; 0.41% of 320,000 active; AID 434962; inhibition, % at 5.59 µM;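 active = percent inhibition above the average of all tested compounds plus 3 SD, set per screening campaign, cut at about 16% in these data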;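 note: IDE supplied by intact live HEK cells; FP after avidin binding of uncleaved biotin substrate so inhibition keeps polarization high; 0% = DMSO wells and 100% = 60 µM reference IDE inhibitor Ii1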
Target sequence (P14735 whole entry, looked up): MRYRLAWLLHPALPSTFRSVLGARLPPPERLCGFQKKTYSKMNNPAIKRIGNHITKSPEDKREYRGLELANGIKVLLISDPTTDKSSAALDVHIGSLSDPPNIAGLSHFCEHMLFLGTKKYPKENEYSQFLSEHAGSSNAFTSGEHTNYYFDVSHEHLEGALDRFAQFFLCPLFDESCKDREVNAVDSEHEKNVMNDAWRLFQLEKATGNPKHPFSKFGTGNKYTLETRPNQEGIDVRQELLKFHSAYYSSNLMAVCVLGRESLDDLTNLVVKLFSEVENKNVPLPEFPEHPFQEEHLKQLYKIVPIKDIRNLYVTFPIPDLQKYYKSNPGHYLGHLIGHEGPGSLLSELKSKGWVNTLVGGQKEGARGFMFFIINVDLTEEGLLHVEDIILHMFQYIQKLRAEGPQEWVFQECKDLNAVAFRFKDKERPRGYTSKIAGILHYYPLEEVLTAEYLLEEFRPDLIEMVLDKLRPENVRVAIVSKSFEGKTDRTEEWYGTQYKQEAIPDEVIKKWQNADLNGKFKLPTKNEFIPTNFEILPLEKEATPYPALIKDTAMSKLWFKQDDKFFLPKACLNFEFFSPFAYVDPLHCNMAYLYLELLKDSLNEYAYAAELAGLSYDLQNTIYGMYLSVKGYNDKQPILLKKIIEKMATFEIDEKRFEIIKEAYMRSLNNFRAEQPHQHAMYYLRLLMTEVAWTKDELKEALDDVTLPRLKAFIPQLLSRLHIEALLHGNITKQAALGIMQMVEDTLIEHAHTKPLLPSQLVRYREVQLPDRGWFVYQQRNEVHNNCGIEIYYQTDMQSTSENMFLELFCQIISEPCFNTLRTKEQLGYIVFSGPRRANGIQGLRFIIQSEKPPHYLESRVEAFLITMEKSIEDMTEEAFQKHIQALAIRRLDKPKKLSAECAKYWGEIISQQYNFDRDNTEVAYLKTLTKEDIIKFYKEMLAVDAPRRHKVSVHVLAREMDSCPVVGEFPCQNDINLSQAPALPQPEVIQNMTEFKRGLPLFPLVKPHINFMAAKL
IDE act: activators of human insulin-degrading enzyme in cells; 0.073% of 340,000 active; HEK cells, FAbeta-B cleavage, fluorescence polarization; 0% vehicle, 100% cell-free pure enzyme wells; activation, % at 5.96 µM; P14735;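 active = activation above the mean of all tested compounds plus 3 SD, set per screening campaign, cut at about 17% in these data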
CRFR2-BP ag: CRF-BP/CRF-R2 complex agonism | 0.46% of 350,000 active | activation, % at 13.2 µM | HEK293 CRF-R2/CRF-BP, calcium dye fluorescence (FLIPR); percent of saturating CRF peptide response;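 active = activation of at least 50%, plus an integration ratio under a set limit after plate pattern correction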;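 note: plate controls were neutral control wells without compound for no effect and CRF at EC100 for full effect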
IDE cell inh cf: cellular human IDE inhibition, confirmation; shares compounds with IDE cell inh; HEK cells, FAbetaB cleavage, fluorescence polarization; inhibition, % at 5.59 µM; 51% of 1,200 active; AID 435028;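 active = mean inhibition across triplicate wells above the cutoff set by the earlier primary insulin-degrading enzyme screen, cut at about 16% in these data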;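 note: 0% = DMSO wells and 100% = 60 µM reference IDE inhibitor Ii1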
HEK293 tox: HEK cell cytotoxicity, counter-screen for IDE inhibitors | inhibition, % at 5.59 µM | HEK293 cytotoxicity, ATP luminescence | 28% of 1,200 active | shares compounds with IDE cell inh; in the data active = inhibition above about 22%;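 note: 0% = vehicle wells and 100% = reference cytotoxic drug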
Starred values were filed as active, the others as inactive. Rows were chosen to be rich in hits. Some 1.5% of all compounds tested hit in one or more screens of this group.

COc1cc(NC(=O)c2ccccc2)c(OC)cc1Cl was read as RTF Ca sens act 1, Cardiac RTF inh -13, CRFR2-BP antag 11, IDE cell inh 2, IDE act -1 and CRFR2-BP ag -1.
Screening COc1ccc(S(=O)(=O)N2CN3CCN(C3)C2)cc1 returned RTF Ca sens act 14, Cardiac RTF inh -5, CRFR2-BP antag 13, IDE cell inh 0, IDE act -3 and CRFR2-BP ag -3.
`CCOc1ccccc1C(=O)NC1CCNCC1` gave RTF Ca sens act -6, Cardiac RTF inh -6, CRFR2-BP antag 12, IDE cell inh -4, IDE act 3 and CRFR2-BP ag -4.
Screening COc1ccc(CN2C(=O)C(CC(=O)NCCN3CCOCC3)CC(C(=O)N3CCOCC3)=C2C)cc1 (stereo unspecified) returned CRFR2-BP antag 3 and CRFR2-BP ag -1.
`Cc1ccc(-c2csc3nc[nH]c(=S)c23)cc1C` gave RTF Ca sens act -5, Cardiac RTF inh -5, CRFR2-BP antag -30, IDE cell inh 22*, IDE act -9, CRFR2-BP ag -2, IDE cell inh cf 3 and HEK293 tox 13.
Cc1ccc(NC(=O)Cn2sc3nc(C)cc(C)c3c2=O)c(Cl)c1 was read as RTF Ca sens act 0, Cardiac RTF inh -1, CRFR2-BP antag -33, IDE cell inh 54*, IDE act -63, CRFR2-BP ag 30, IDE cell inh cf 11 and HEK293 tox 27*.
For O=C(C[C@H]1C[C@H](C(=O)N2CCOCC2)[C@@]2(CCC3CCCC3)c3[nH]c4ccc(Cl)cc4c3CCN2C1=O)NCCN1CCOCC1 the results were RTF Ca sens act -1, Cardiac RTF inh -4, CRFR2-BP antag -8, IDE act -3 and CRFR2-BP ag 88*.
`O=S(=O)(Nn1c(O)c(C=C2N=c3ccccc3=N2)sc1=S)c1ccccc1` gave RTF Ca sens act 0, Cardiac RTF inh 2, CRFR2-BP antag 30, IDE cell inh -4, IDE act -1 and CRFR2-BP ag 1.
CC(=O)Cc1cc(O)c2ccccc2c1OC(=O)c1ccccc1 was read as RTF Ca sens act 0, Cardiac RTF inh 2, CRFR2-BP antag -16, IDE cell inh 43*, IDE act -6, CRFR2-BP ag 1, IDE cell inh cf 37* and HEK293 tox 14.
`CC1=NN(C(N)=S)C(=O)C1N=Nc1ccccc1C(=O)O` (stereo unspecified) gave RTF Ca sens act 3, Cardiac RTF inh 0, CRFR2-BP antag 7, IDE cell inh -7, IDE act 6 and CRFR2-BP ag 1.
Fc1ccc(-c2ccnc(=S)[nH]2)cc1 was read as RTF Ca sens act 0, Cardiac RTF inh -2, CRFR2-BP antag -4, IDE cell inh 40*, IDE act -24, CRFR2-BP ag 0, IDE cell inh cf 8 and HEK293 tox 12.
Screening CC(C)c1ccc(NC(=O)CSc2nnc(-c3ccccn3)n2C)cc1 returned RTF Ca sens act -1, Cardiac RTF inh 5, CRFR2-BP antag -8, IDE cell inh 19*, IDE act -18, CRFR2-BP ag -2, IDE cell inh cf 11 and HEK293 tox 4.
CC(=O)Oc1ccc(C(c2ccc(OC(C)=O)cc2)c2ccccn2)cc1 was read as RTF Ca sens act 8, Cardiac RTF inh 5, CRFR2-BP antag 6, IDE cell inh 4, IDE act -1 and CRFR2-BP ag -2.
Screening CNC(=O)c1cc(S(=O)(=O)Nc2ccc3c(c2)OCO3)ccc1C returned RTF Ca sens act 3, Cardiac RTF inh -3, CRFR2-BP antag -2, IDE cell inh 2, IDE act 4 and CRFR2-BP ag -1.
CCN1CCCc2cc(CN(CCN3CCOCC3)C(=S)Nc3ccc(OC)c(Cl)c3)ccc21 was read as RTF Ca sens act 0, Cardiac RTF inh -10, CRFR2-BP antag 7, IDE cell inh 0, IDE act 4 and CRFR2-BP ag 0.
For COC(=O)c1cc(NC(=O)CSc2nnc(CN3CCOCC3)n2C)ccc1Cl the results were RTF Ca sens act 2, Cardiac RTF inh 5, CRFR2-BP antag 4, IDE cell inh 21*, IDE act -24, CRFR2-BP ag 0, IDE cell inh cf 12 and HEK293 tox 17.
CSc1ccccc1NC(=O)CO/N=C(\C)c1cc2ccccc2o1 was read as RTF Ca sens act -5, Cardiac RTF inh 2, CRFR2-BP antag 34, IDE cell inh 1, IDE act 3 and CRFR2-BP ag -3.
COc1c(/C=N/NC(N)=S)c(C)nn1-c1ccccc1 was read as RTF Ca sens act -2, Cardiac RTF inh -8, CRFR2-BP antag 33, IDE cell inh 22*, IDE act -10, CRFR2-BP ag 1, IDE cell inh cf 3 and HEK293 tox 11.
For C=CCOC(=O)C1=C(C)Nc2ncnn2C1c1cc(Br)ccc1F (stereo unspecified) the results were RTF Ca sens act 2, Cardiac RTF inh -5, CRFR2-BP antag -10, IDE cell inh 2, IDE act -2 and CRFR2-BP ag -2.
Screening C=CCN1C=CC(=CC=C(C#N)C#N)C=C1 returned RTF Ca sens act 44*, Cardiac RTF inh -46, CRFR2-BP antag -54, IDE cell inh 23*, IDE act -29, CRFR2-BP ag 67*, IDE cell inh cf 41* and HEK293 tox 5.
For N#Cc1c(NC(=O)c2ccccc2)sc2c1CCCCC2 the results were RTF Ca sens act 0, Cardiac RTF inh -10, CRFR2-BP antag -17, IDE cell inh 0, IDE act 2 and CRFR2-BP ag 1.
For CC(C)c1ccc(NC(=O)CSc2nnc(CN3CCOCC3)n2C)cc1 the results were RTF Ca sens act 2, Cardiac RTF inh -7, CRFR2-BP antag 3, IDE cell inh 17*, IDE act -27, CRFR2-BP ag -1, IDE cell inh cf 13 and HEK293 tox 15.
For Cc1ccn2c(=O)c(NC(=O)c3ccc4c(c3)OCO4)c(C)nc2c1 the results were CRFR2-BP antag -5 and CRFR2-BP ag 0.
